# Assay results reported in the supplement of paper PMC7411640.
# Structures can show the parent of a compound that is named as a salt.
# System: MDA-MB-468
# Assay: phospho-S6 immunofluorescence (DAPI-normalised), per-plate z-score; higher = higher phospho-S6 signal (less pathway suppression)
# Conditions: co-treatment: GDC0941 450 nM; 24 h
# Procedure: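 GPCR-targeted compound library (MedChemExpress HY-L006) tested on MDA-MB-468 PTEN-null TNBC cells in 384-well plates at 0.1, 1 or 10 uM, combined with vehicle, GDC0941 450 nM or lapatinib 1 uM, for 24 h. Phospho-S6 (S240/244) immunofluorescence normalised to DAPI and expressed as a per-plate z-score; values are the mean of biological triplicates.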
row,SMILES,phospho-S6 immunofluorescence (z-score)
1,COc1ccc(C(=O)c2c(C)n(CCN3CCOCC3)c3cc(I)ccc23)cc1 (compound 10 µM),-3.18
2,CN1C(=O)COc2c(C(=O)NC3CN4CCC3CC4)cc(Cl)cc21 (stereo unspecified) [Azasetron (hydrochloride)] (compound 10 µM),0.53
3,CN(C)CCN(C)CCc1ccc(Cl)c(Cl)c1 [BD-1047 (dihydrobromide)] (compound 10 µM),0.39
4,COc1cc2c3c(c1OC)-c1ccccc1C[C@H]3N(C)CC2 [Nuciferine] (compound 10 µM),0.21
5,CN1CCC(c2c[nH]c3ccc(O)cc23)CC1 (compound 10 µM),0.22
6,Cc1ccc2c(c1)[C@]13CCCC[C@@H]1[C@H](C2)N(C)CC3 [Dimemorfan (phosphate)] (compound 10 µM),0.3
7,O=c1[nH]c2ccccc2n1CCCN1CCC(n2c(=O)[nH]c3cc(Cl)ccc32)CC1 [Domperidone] (compound 10 µM),0.19
8,CC(C)(C)NCC(O)c1ccc(O)cc1Cl (stereo unspecified) (compound 10 µM),0.77
9,NCC(O)c1ccc(O)cc1 (stereo unspecified) [Octopamine (hydrochloride)] (compound 10 µM),0.26
10,Cc1cccc([C@H](C)c2c[nH]cn2)c1C [Dexmedetomidine (hydrochloride)] (compound 10 µM),0.32
11,Oc1ccc2c3c1O[C@H]1c4[nH]c5ccccc5c4C[C@@]4(O)[C@@H](C2)N(CC2CC2)CC[C@]314 [Naltrindole (hydrochloride)] (compound 10 µM),-1.12
